# PLK1 PBD block: qHTS for Inhibitors of PLK1-PDB (polo-like kinase 1 - polo-box domain): Primary Screen | Plk1 PBD binding of FITC phosphopeptide, fluorescence polarization | Potency, µM, without a hit: max response, negative = inhibition, actives largely listed as inhibitors | hit rate 2.8% among 360,000; note: series mostly up to about 57 µM; % is set by controls: 0 for no effect and ±100 for the full control effect; nearly all actives have a fitted effect of over 65% in size
# G9a block: qHTS Assay for Inhibitors of Histone Lysine Methyltransferase G9a; Histone-lysine N-methyltransferase EHMT2 (Homo sapiens), Q96KQ7; G9a H3K9 monomethylation, AlphaScreen, 2 h; Potency, µM (top dose mostly 102 µM), for inactives: top-dose activity, negative = inhibition, hits mostly inhibitors; hit rate 8.8% among 350,000; AID 504332, 2011; note: % is set by controls: 0 for no effect and ±100 for the full control effect; nearly all actives have a fitted effect of over 75% in size
# Target sequence (Q96KQ7 913-1193 limits assumed): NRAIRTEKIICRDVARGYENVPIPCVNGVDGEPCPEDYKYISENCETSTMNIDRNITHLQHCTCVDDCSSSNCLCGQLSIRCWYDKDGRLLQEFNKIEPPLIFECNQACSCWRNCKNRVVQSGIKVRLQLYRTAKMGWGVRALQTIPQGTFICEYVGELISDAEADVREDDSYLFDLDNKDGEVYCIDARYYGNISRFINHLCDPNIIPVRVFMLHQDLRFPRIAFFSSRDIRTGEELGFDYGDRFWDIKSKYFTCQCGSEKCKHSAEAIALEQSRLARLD
#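 G9a (20 nM) preincubated 15 min RT with compounds, then 500 nM biotinylated H3K9 peptide and 20 uM SAM added; 2 h RT reaction. Monomethyl-H3K9 product detected by AlphaScreen with anti-H3K9me1 antibody, streptavidin donor and anti-rabbit IgG acceptor beads.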
# BAZ2B block: qHTS Assay for Inhibitors of BAZ2B | AlphaScreen BAZ2B-H3K14Ac peptide displacement | AID 504333, 2011 | Bromodomain adjacent to zinc finger domain protein 2B (Homo sapiens), Q9UIF8 | Potency, µM (series often up to 114 µM), without a hit: at the top dose activity change, negative = inhibition, actives largely listed as inhibitors | hit rate 4.4% among 360,000; note: % is set by controls: 0 for no effect and ±100 for the full control effect; nearly all actives have a fitted effect of over 60% in size
#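 AlphaScreen displacement of biotin-H3(5-23)K14Ac peptide (50 nM final) from BAZ2B (50 nM final) in PBS pH 7.4, 0.01% Tween-20; complex preformed 30 min RT, then compounds (top 110 uM) 30 min RT, beads 20 min dark.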
# JMJD2A Tudor inh: qHTS Assay for Inhibitors of JMJD2A-Tudor Domain; hit rate 4.4% among 390,000; AID 504339, 2011; Potency, µM (top dose mostly 114 µM), for the others: at the top dose activity change, negative = inhibition, actives largely listed as inhibitors; AlphaScreen JMJD2A-Tudor / H3K4me3 peptide binding; note: % is set by controls: 0 for no effect and ±100 for the full control effect; nearly all actives have a fitted effect of over 50% in size
# VDR inh: Inhibitors of the vitamin D receptor (VDR): qHTS; VDR-SRC2-3 peptide fluorescence polarization, 2 h; hit rate 0.93% among 400,000; Potency, µM, inactives show max response, negative = inhibition, hits mostly inhibitors; note: % is set by controls: 0 for no effect and ±100 for the full control effect
#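 Compounds are added to VDR with labelled SRC2-3 coactivator peptide and held 2 h at room temperature. Inhibition of the VDR–peptide interaction is then read as a change in fluorescence polarization.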
# HP1b binding inh: HTS for Inhibitors of HP1-beta Chromodomain Interactions with Methylated Histone Tails. Chromobox protein homolog 1 (Homo sapiens), P83916. AlphaScreen HP1-beta / biotin-H3K9me3 peptide binding. Potency, µM (highest dose often 114 µM), inactives show top-dose activity change, negative = inhibition, actives largely listed as inhibitors. hit rate 0.56% among 390,000. AID 540317, 2011; note: nearly all actives have a fitted effect of over 70% in size
# Target sequence (P83916 whole entry, looked up): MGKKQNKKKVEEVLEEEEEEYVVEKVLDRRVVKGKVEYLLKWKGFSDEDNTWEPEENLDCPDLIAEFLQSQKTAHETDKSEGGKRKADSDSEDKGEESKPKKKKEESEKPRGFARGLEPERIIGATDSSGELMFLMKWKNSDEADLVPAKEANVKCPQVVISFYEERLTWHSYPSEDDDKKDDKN
#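 HP1-beta protein (50 nM final) preincubated 30 min at room temperature with biotinylated H3(1-18)K9me3 peptide (50 nM) in PBS pH 7.4, 0.01% Tween-20, then compound added for 30 min. AlphaScreen streptavidin donor/nickel chelate acceptor beads (10 ug/mL final), 30 min dark, luminescence read.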
# An asterisk follows results filed as active; ? = inconclusive; · = no result shown; [ ] = dose if it differs, or a comment. Rows were chosen to be rich in hits. Some 11% of all compounds tested hit in one or more screens of this group. Calls come from the whole dose curve; as a rule, active = well fitted curve in the direction sought with a large enough effect; inconclusive = small, poorly fitted or top-dose-only effect, or another doubt; inactive = no such curve, though single readings can be large; an effect the other way counts as inactive or inconclusive. Potency is the fitted concentration of half-maximal effect.
SMILES,PLK1 PBD block,G9a block,BAZ2B block,JMJD2A Tudor inh,VDR inh,HP1b binding inh
COC(=O)[C@@]12C[C@@H](CC(=O)NCc3cccs3)C(=O)N(Cc3ccco3)C1=CCC(C)(C)C2,-3.6%,·,·,·,·,·
CCN(CC)C(=O)C1=C(C)N(Cc2ccc(F)cc2)C(=O)C(CC(=O)NC(c2ccccc2)c2ccccc2)C1 (stereo unspecified),0.8%,·,·,·,·,·
COc1ccc(NC(=O)CSc2nncn2N)c(OC)c1,-8.0%,8.2%,-26.5%,-13.0%,21.5%,37.3%
COc1ccc(C2CC(c3ccc(C)cc3)=NN2C(=O)CCC(=O)O)cc1OC (stereo unspecified),·,0.9%,?,·,·,·
COc1cc(OC)cc(-c2nnc3n2N=C(c2ccc(OC)c(OC)c2)CS3)c1,·,·,·,-17.2%,·,·
CC(C)n1cc(/C=N/Nc2ccc(Cl)c(C(=O)O)c2)c2ccccc21,·,10µM*,44.7µM*,·,·,·
Cc1ccc(/C=N/NC(=O)c2ccccc2OCc2cccc(Br)c2)o1,-18.6%,25.1µM*,-38.6%,-35.8%,-5.0%,?
Oc1ccc(/C=N/N=C(c2ccccc2)c2ccccc2)c(O)c1O,11.9µM*,1.41µM*,25.1µM*,56.2µM*,-26.7%,44.7µM*
CCOC(=O)CNC(=O)c1sc(NC(=O)c2ccccc2)nc1C,-0.6%,12.9%[59 µM],-1.6%,-10.0%,1.2%,41.8%
CC(=O)c1c(C)[nH]c(C(=O)Nc2nccs2)c1C,0.8%,8.1%,?,22.4µM*,-5.5%,-10.5%
CC(C(=O)Nc1ccc(F)c(F)c1)N1CCN(C)CC1 (stereo unspecified),-3.0%,?,22.4µM*,3.16µM*,-23.2%,35.5µM*
COc1ccc(C)cc1NC(=O)C(Cc1ccccc1)NS(=O)(=O)c1cccs1 (stereo unspecified),·,26.5%[59 µM],9.1%,-17.4%,0.8%,11.7%[57 µM]
CCOc1ccccc1NC(=O)Cn1c(=O)n(-c2ccc(F)cc2)c(=O)c2c3c(sc21)CN(C(C)=O)CC3,·,6.3%[59 µM],-19.0%,-17.5%,-9.7%,30.1%
Cc1ccc(N(CC(=O)Nc2ccccc2-c2ccccc2)S(=O)(=O)c2ccccc2)c(C)c1,-21.2%,8.91µM*,-26.6%,-14.3%,-13.2%,8.0%
O=C1Cc2ccccc2C(=O)N1c1ccc(F)cc1Cl,-22.0%,50.1µM*,-12.5%,-23.3%,7.5%,20.3%
COc1ccc(CCNC(=O)CSc2ccc3ccccc3c2)cc1OC,-2.7%,25.1µM*,2.5%,-19.5%,?,33.1%
CCOc1ccc(NC(=O)CC2C(=O)N(CC)C(=S)N2CCN2CCOCC2)cc1 (stereo unspecified),26.7µM*,24.9%,-9.3%,50.1µM*,-23.7%,-4.1%
COc1ccc(C2(C)NC(=O)N(CC(=O)Nc3ccc4[nH]c(=O)[nH]c4c3)C2=O)cc1 (stereo unspecified),-1.1%,-47.4%,-0.8%,-10.3%,-18.6%,23.8%
COc1cc(C2C(N3C(=O)c4ccccc4C3=O)C(=O)N2c2cccc(C)c2)cc(OC)c1OC (stereo unspecified),·,-37.9%[59 µM],-7.5%,·,·,·
CC(=O)c1nc(N2C(=O)CC(Cc3cccc(C)c3)C2=O)sc1C (stereo unspecified),-3.1%,-9.1%,-25.7%,14.5%,6.7%,28.9%
CCC(C)C(=O)Nc1cc(OC)c(OC)cc1C(=O)O (stereo unspecified),-0.4%,16.2%[59 µM],-2.4%,15.5%,12.4%,30.9%
Clc1cccc(CN2CCC(Cc3ccccc3)CC2)c1,-3.9%,3.55µM*,50.1µM*,3.16µM*,-3.5%,?
O=C(O)c1cccnc1SCC(=O)N1CCCc2ccccc21,-17.5%,-133.9%[59 µM],79.4µM*,?,32.9%,8.4%
COc1ccc(-c2coc3cc(OC(C)=O)ccc3c2=S)cc1,11.9µM*,·,·,44.7µM*,?,?
O=C(COc1ccccc1)Nc1ccc(OCc2cc(=O)n3ccsc3n2)cc1,·,-2.2%[59 µM],-2.0%,-13.6%,-16.0%,49.8%
